According to PubChem BioAssay (NCATS):
Results filed as inconclusive are left out. A call without a number means that no potency is given here. Activity calls are given as the source filed them. Unless noted, calls come from the whole dose curve. Peptide text beside a SMILES is read from it. * marks the point of attachment. Cbz = O=C(OCc1ccccc1)*

What was measured:
[1] = qHTS for Inhibitors of the Functional Ribonucleoprotein Complex (vRNP) of Lassa (LASV) Arenavirus: LASV Primary Screen - GLuc reporter signal (AID 1347082; calls by dose curve; tested in HEK293 reporter line; note: nearly all actives have a fitted effect of over 60% in size; note: potency is the fitted concentration of half-maximal effect)
[2] = qHTS for Inhibitors of the Functional Ribonucleoprotein Complex (vRNP) of Lassa (LASV) Arenavirus: Viability assay - alamar blue signal for LASV Primary Screen (AID 1347083; calls by dose curve; tested in HEK293 reporter line; note: nearly all actives have a fitted effect of over 80% in size; note: potency is the fitted concentration of half-maximal effect)
[3] = qHTS for Inhibitors of the Functional Ribonucleoprotein Complex (vRNP) of Lymphocytic Choriomeningitis Arenaviruses (LCMV): Viability assay - alamar blue signal for LCMV Primary Screen (AID 1347085; calls by dose curve; tested in HEK293 reporter line; note: nearly all actives have a fitted effect of over 80% in size; note: potency is the fitted concentration of half-maximal effect)
[4] = target: Nucleoprotein (Lymphocytic choriomeningitis virus (strain Armstrong)) (UniProt P09992); test: qHTS for Inhibitors of the Functional Ribonucleoprotein Complex (vRNP) of Lymphocytic Choriomeningitis Arenaviruses (LCMV): LCMV Primary Screen - GLuc reporter signal (AID 1347086); note: nearly all actives have a fitted effect of over 70% in size; note: potency is the fitted concentration of half-maximal effect
[5] = Cytotoxicity counterscreen for inhibitors of SARS-CoV-2 cell entry (AID 1645845); note: nearly all actives have a fitted effect of over 50% in size; note: potency is the fitted concentration of half-maximal effect
How it was run: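 After a 15 min room-temperature ATPLite 1step step, luminescence reflected ATP remaining in HEK293-ACE2 cells exposed to compound for 1 h plus 48 h at 37 C, with percent activity set by cell and no-cell controls.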

[6] = Primary qHTS to identify inhibitors of SARS-CoV-2 cell entry (AID 1645846); conditions: activity change, negative = inhibition: at 57.1 µM (top of the series) unless noted; note: nearly all actives have a fitted effect of over 45% in size; note: potency is the fitted concentration of half-maximal effect
How it was run: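 HEK293-ACE2 (Expi293F, stable hACE2), 1500 cells/well, o/n 37C; cpd 23 nL pin, 1 h; MLV-PP w/ SARS-CoV-2-S (Wuhan-Hu-1, Δ19 C-term); 48 h 37C; Bright-Glo luminescence; normalized vs S-PP and bald PP.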

[7] = target: Alpha-galactosidase (Coffea arabica) (UniProt Q42656); test: Counterscreen for Glucocerebrosidase Inhibitors: qHTS Assay for Coffee Bean alpha-Galactosidase at pH 4.5 (AID 957; active = well fitted curve in the direction sought with a large enough effect; an effect the other way counts as inactive or inconclusive)
How it was run: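 Fluorogenic qHTS at pH 4.5 (citrate buffer with Tween-20): 2 nM enzyme, 80 uM 4-MU-alpha-galactoside substrate, compound titrated 0.7 nM to 77 uM, 20 min room temperature. Glycine/NaOH stop; 4-MU read Ex 365/Em 440; Hill-equation AC50 against no-enzyme and enzyme controls.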

[8] = target: Alpha-galactosidase (Coffea arabica) (UniProt Q42656); test: Counterscreen for Glucocerebrosidase Inhibitors: qHTS Assay for Coffee Bean alpha-Galactosidase at pH 5.9 (AID 998; active = well fitted curve in the direction sought with a large enough effect; an effect the other way counts as inactive or inconclusive)
How it was run: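 In 50 mM citric acid pH 5.9 with 0.005% Tween-20, coffee bean enzyme hydrolyses 80 uM 4-MU alpha-D-galactopyranoside over 20 min at RT. Activity is normalized to controls; AC50 comes from Hill-modelled concentration-response data.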

[9] = Validation screen for inhibitors of Lassa infection (AID 463096)
[10] = Inducers of the Endoplasmic Reticulum Stress Response (ERSR) in human glioma: Validation (AID 504836; active = well fitted curve in the direction sought with a large enough effect; an effect the other way counts as inactive or inconclusive)
How it was run: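 Stably transfected U87-MG human glioma cells carrying a GRP78-based luminescent sensor were seeded at 1000 cells/well, pin-dosed with compounds and incubated 16 h. Luciferase reagent was then added, and end-point luminescence was read after 10 min at room temperature.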

Nucleoprotein (Lymphocytic choriomeningitis virus (strain Armstrong)), sequence (P09992 whole entry, looked up): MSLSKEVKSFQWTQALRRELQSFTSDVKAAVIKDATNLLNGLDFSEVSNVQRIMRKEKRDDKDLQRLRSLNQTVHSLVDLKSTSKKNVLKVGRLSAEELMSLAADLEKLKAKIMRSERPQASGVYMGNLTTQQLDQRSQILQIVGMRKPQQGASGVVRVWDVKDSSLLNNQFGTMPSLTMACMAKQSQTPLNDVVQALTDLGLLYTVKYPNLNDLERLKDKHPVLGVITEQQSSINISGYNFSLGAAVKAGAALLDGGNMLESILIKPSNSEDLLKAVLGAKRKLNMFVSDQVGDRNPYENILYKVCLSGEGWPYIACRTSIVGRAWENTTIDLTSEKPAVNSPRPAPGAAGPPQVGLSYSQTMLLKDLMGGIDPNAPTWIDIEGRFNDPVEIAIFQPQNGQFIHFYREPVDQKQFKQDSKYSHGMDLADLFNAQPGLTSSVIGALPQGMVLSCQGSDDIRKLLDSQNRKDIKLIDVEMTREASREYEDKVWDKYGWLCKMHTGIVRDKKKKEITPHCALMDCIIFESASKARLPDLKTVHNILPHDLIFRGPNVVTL
Alpha-galactosidase (Coffea arabica), sequence (Q42656 whole entry, looked up): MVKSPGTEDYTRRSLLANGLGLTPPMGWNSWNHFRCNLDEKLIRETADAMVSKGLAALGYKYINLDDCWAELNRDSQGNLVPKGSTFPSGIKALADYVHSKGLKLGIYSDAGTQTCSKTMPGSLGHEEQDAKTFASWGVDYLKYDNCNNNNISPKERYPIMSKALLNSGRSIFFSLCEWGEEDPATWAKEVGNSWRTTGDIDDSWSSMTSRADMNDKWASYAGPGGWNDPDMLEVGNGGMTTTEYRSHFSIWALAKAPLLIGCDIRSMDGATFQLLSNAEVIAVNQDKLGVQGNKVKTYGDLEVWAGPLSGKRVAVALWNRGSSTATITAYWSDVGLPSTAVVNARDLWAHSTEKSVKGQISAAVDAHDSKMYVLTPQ

Row | Compound | Potency [1] | Potency [2] | Potency [3] | Potency [4] | Potency [5] | activity change, negative = inhibition [6] | Potency [6] | activity change, negative = cytotoxicity [5] | outcome [7] | outcome [8] | Potency [9] | outcome [10]
1 | CCOC(=O)C1=C(N)Oc2ccc(Br)cc2C1C(C#N)C(=O)OCC (stereo not given) | inactive | inactive | inactive | inactive | inactive | -18.1% | – | – | – | – | – | –
2 | Cc1cncc2cccc(S(=O)(=O)N3CCCN(C(=O)CN)C[C@@H]3C)c12 | inactive | inactive | inactive | inactive | inactive | -30.7% | – | – | – | – | – | –
3 | CC(C)[C@H](O)C(=O)N[C@@H](C)C(=O)N[C@@H]1C(=O)N(C)CCc2ccccc21 | inactive | inactive | inactive | inactive | inactive | 4.11% | – | – | – | – | – | –
4 | O=C1CN2Cc3c(ccc(Cl)c3Cl)N=C2N1 | inactive | inactive | inactive | inactive | inactive | – | inactive | – | – | – | – | –
5 | Cn1c(CNc2ccc(C(=N)N)cc2)nc2cc(C(=O)N(CCC(=O)O)c3ccccn3)ccc21 | inactive | inactive | inactive | inactive | – | -9.36% [at 0.702 µM] | – | -8.56% [at 0.702 µM] (inactive) | – | – | – | –
6 | C[C@H](NC(=O)Cc1cc(F)cc(F)c1)C(=O)N[C@H](C(=O)OC(C)(C)C)c1ccccc1 | inactive | inactive | inactive | inactive | inactive | -33% | – | – | – | – | – | –
7 | CCCCC(F)(F)[C@@]1(O)CC[C@H]2[C@H](CC(=O)[C@@H]2CCCCCCC(=O)O)O1 | inactive | inactive | inactive | inactive | inactive | – | inactive | – | – | – | – | –
8 | OCc1ccc(-c2ccc(-c3ccc(CO)s3)o2)s1 | inactive | inactive | inactive | inactive | inactive | – | inactive | – | – | – | – | –
9 | O=c1cc(-c2ccccc2)oc2cc(O)cc(O)c12 | inactive | inactive | inactive | inactive | inactive | – | inactive | – | – | – | – | –
10 | COc1c(N2C[C@@H]3CCCN[C@H]3C2)c(F)cc2c(=O)c(C(=O)O)cn(C3CC3)c12 | inactive | inactive | inactive | inactive | inactive | 2.05% | – | – | – | – | – | –
11 | COc1nccc(-c2c(-c3ccc(F)cc3)ncn2C2CCC(O)CC2)n1 (stereo not given) | inactive | inactive | inactive | inactive | inactive | – | inactive | – | – | – | – | –
12 | c1cc(-c2sc(-c3ccncc3)c(-c3ccncc3)c2-c2ccncc2)ccn1 | inactive | inactive | inactive | inactive | inactive | – | inactive | – | – | – | – | –
13 | N#CC1(c2ccc(NC(=O)c3cccnc3NCc3ccncc3)cc2)CCCC1 | inactive | inactive | inactive | inactive | inactive | – | inactive | – | – | – | – | –
14 | Cc1noc(-c2ccc(CSCCC(=O)O)cc2)c1NC(=O)OC(C)c1ccccc1Cl (stereo not given) | inactive | inactive | inactive | inactive | inactive | -12.6% | – | – | – | – | – | –
15 | CNC(=O)c1cc(COc2nnc(Nc3ccc(Cl)cc3)c3ccoc23)ccn1 | inactive | inactive | inactive | inactive | inactive | -17% | – | – | – | – | – | –
16 | O=C(O)CCCCC(CCSCc1ccccc1)SCc1ccccc1 (stereo not given) | inactive | inactive | inactive | inactive | inactive | -0.966% | – | – | – | – | – | –
17 | c1ccc2c(Oc3nc(Nc4ccc(N5CCOCC5)cc4)c4ncn(C5CCCCC5)c4n3)cccc2c1 | inactive | inactive | inactive | inactive | inactive | -17.3% | – | – | – | – | – | –
18 | COc1ccc(CC2=NN3C([C@@H](CCc4ccccc4)[C@@H](C)O)=NC(C)C3C(=O)N2)cc1OC (stereo not given in full) | inactive | inactive | inactive | inactive | inactive | – | inactive | – | – | – | – | –
19 | OC[C@@H](O)[C@@H](O)[C@H](O)[C@@H](O)CO | inactive | inactive | inactive | inactive | inactive | – | inactive | – | – | – | – | –

Row | Compound | Potency [1] | Potency [2] | Potency [3] | Potency [4] | Potency [5] | activity change, negative = inhibition [6] | Potency [6] | activity change, negative = cytotoxicity [5] | outcome [7] | outcome [8] | Potency [9] | outcome [10]
20 | O=C(c1ccc(C(=O)N2CCC(N3CCCC3)CC2)c(Nc2ccccc2)c1)N1CCC(N2CCCC2)CC1 | inactive | inactive | inactive | inactive | inactive | -24.6% | – | – | – | – | – | –
21 | CC(C)C[C@@H](C=O)NC(=O)[C@H](CC(C)C)NC(=O)[C@H](CC(C)C)NC(=O)OCc1ccccc1 (Cbz-Leu-Leu-Leu-aldehyde) | 1.93 µM (active) | 4.32 µM (active) | 5.44 µM (active) | 3.43 µM (active) | 1.12 µM (active) | -96.8% | – | – | – | – | – | –
22 | Cc1coc2c1C(=O)C(=O)c1c-2ccc2c1CCCC2(C)C | inactive | inactive | inactive | inactive | inactive | -20% | – | – | – | – | – | –
23 | Clc1ccc2c(N3CCN(CCCN4CCN(c5ccnc6cc(Cl)ccc56)CC4)CC3)ccnc2c1 | inactive | inactive | inactive | inactive | inactive | -11.2% | – | – | – | – | – | –
24 | CC(C)(O)CCc1ccc(OCc2cc(-c3cccc(OC(F)F)c3)c3ncccc3c2)cc1 | inactive | inactive | inactive | inactive | inactive | -16.6% | – | – | – | – | – | –
25 | CC1(COc2ccc3c(c2)ncn3-c2ccc3cccc(N4CCC(N)CC4)c3n2)COC1 | 0.0544 µM (active) | inactive | inactive | inactive | 28.2 µM (active) | – | 10 µM (active) | – | – | – | – | –
26 | O=c1ccn([C@@H]2O[C@H](CO)[C@H](O)[C@@H]2F)c(=O)[nH]1 | 4.85 µM (active) | 6.11 µM (active) | 4.32 µM (active) | 3.06 µM (active) | inactive | -22.4% | – | – | – | – | – | –
27 | CCc1c(O)cc(O)c(C(=O)c2ccc(OCCN3CCOCC3)c(OC)c2)c1CC(=O)N(CCOC)CCOC | 12.2 µM (active) | 6.11 µM (active) | 5.44 µM (active) | 3.43 µM (active) | inactive | -26.7% | – | – | – | – | – | –
28 | CCOC(=O)C1=C(O)C(=O)N(Cc2ccccc2)C1 | inactive | inactive | inactive | inactive | inactive | – | inactive | – | – | – | – | –
29 | Cc1cnc(C(=O)O)c[n+]1[O-] | inactive | inactive | inactive | inactive | inactive | -9.41% | – | – | – | – | – | –
30 | CC(=O)OC1C(C)OC(Oc2c(-c3ccc(O)cc3)oc3cc(O)cc(O)c3c2=O)C(O)C1OC(C)=O (stereo not given) | inactive | inactive | inactive | inactive | inactive | – | inactive | – | – | – | – | –
31 | Cc1cc(N2CCOCC2)cc2[nH]c(-c3c(NC[C@@H](O)c4cccc(Cl)c4)cc[nH]c3=O)nc12 | 3.85 µM (active) | 0.769 µM (active) | 0.863 µM (active) | 1.53 µM (active) | inactive | -9.29% | – | – | – | – | – | –
32 | O=C(O)C1=CC(O)C(O)[C@H](O)C1 (stereo not given in full) | inactive | inactive | inactive | inactive | inactive | -8.99% | – | – | – | – | – | –
33 | COc1ccc2c(Oc3ccc(NC(=O)c4c(C)n(CC(C)(C)O)n(-c5ccccc5)c4=O)cc3F)ccnc2c1 | inactive | inactive | inactive | inactive | inactive | -8.07% | – | – | – | – | – | –
34 | CC(=O)SCC(Cc1ccccc1)C(=O)NCC(=O)OCc1ccccc1 (stereo not given) | 1.09 µM (active) | 0.432 µM (active) | 0.172 µM (active) | 0.273 µM (active) | inactive | -34.7% | – | – | – | – | – | –
35 | Cn1c(=O)c(-c2c(Cl)cccc2Cl)cc2cnc(Nc3cccc(C(=O)O)c3)nc21 | inactive | inactive | inactive | inactive | inactive | – | inactive | – | – | – | – | –
36 | Cc1ccc2c(c1)C(=O)[C@]1(O)CCN(c3ccccc3)C1=N2 | inactive | inactive | inactive | inactive | inactive | -18.4% | – | – | – | – | – | –
37 | N#C/C(=C\c1ccc(O)c(O)c1)C(=O)NCc1ccccc1 | inactive | inactive | inactive | inactive | inactive | – | – | – | inactive | inactive | inactive | inactive
